From PubChem BioAssay (Tox21)
Records with an inconclusive call do not appear. Some compounds were tested as several samples or in several runs, with calls that do not always agree. Values without a mark were called inactive. Activity calls are given as the source filed them. The call rests on the fitted dose curve; in most records, active means well fitted cell-killing curve with a large enough effect in the repeat runs; inconclusive means weak or mixed curves, or effect the other way; inactive means flat fitted curve, though single readings scatter.
On the % scale 0 is the no-effect control and ±100 the full control effect; potency means the concentration at half of the fitted maximal effect.

Assay: qHTS RealTime-Glo MT Cell Viability Assay in HEK293 cells - 40 hour (AID 1224874); further: nearly all actives have a fitted effect of over 50% in size
Details: RealTime-Glo luminescence; max response: active compounds read low
Description: U.S. Tox21 Program National Center for Advancing Translational Sciences [NCATS] NIH Chemical Genomics Center [NCGC] U.S. Environmental Protection Agency [EPA] National Institutes of Environmental Health Sciences [NIEHS] National Toxicology Program [NTP] U.S. Food and Drug Administration [FDA] Tox21 Assay Overview: Measure of cell viability is critical in the cell-base assay. Analysis of cell viability is necessary for the characterization of cell responses to cytotoxic drugs and environmental stress. A RealTime-Glo MT Cell Viability Assay to monitor cell viability in real time of continues cell culture during 40 hours of compound treatment was used to screen Tox21 10K library compounds in Hek293 cells. The RealTime-Glo MT Cell Viability Assay is a nonlytic, homogeneous, bioluminescent method to measure cell viability in real time using a simple, plate-based method. The assay involves adding NanoLuc luciferase and a cell-permeant prosubstrate to cells in culture. Viable cells reduce the proprietary prosubstrate to generate a substrate for NanoLuc luciferase. This substrate diffuses from cells into the surrounding culture medium, where it is rapidly used by the NanoLuc Enzyme to produce a luminescent signal. The signal correlates with the number of viable cells, making the assay well suited for cytotoxicity studies.
Tox21 Assay Protocol Summary: The mixture of Hek293 cell suspension and reagents were dispensed at 600cells/6 ul/well in 1536-well tissue culture treated black solid bottom plates using a Multidrop dispenser. After the assay plates were incubated at a 37 C/5% CO2 incubator for 5 hours, 23 nL of compounds dissolved in DMSO, positive and negative controls was transferred to the assay plate by a pintool work station. The plates were incubated at 37 C for 40 hours. The luminescence intensity were measured at 0h, 8h, 16h, 24h, 32h and 40h time points using ViewLux plate reader during compound treatment.
Work on `O=c1[nH][nH]c(=O)c2cc([N+](=O)[O-])ccc12` yielded a max response of -11.6%. `C=C(C)C(=O)OCCC(F)(F)C(F)(F)C(F)(F)C(F)(F)C(F)(F)C(F)(F)F` gave a max response of 0.419%. `CC[C@H]1OC(=O)[C@H](C)[C@@H](O[C@H]2C[C@@](C)(OC)[C@@H](O)[C@H](C)O2)[C@H](C)[C@@H](O[C@@H]2O[C@H](C)C[C@H](N(C)C)[C@H]2O)[C@](C)(O)C[C@@H](C)/C(=N\OCOCCOC)[C@H](C)[C@@H](O)[C@]1(C)O` showed a max response of -15%. For `CC(=O)OCC(=O)[C@@]1(OC(C)=O)[C@@H](C)C[C@H]2[C@@H]3C[C@H](F)C4=CC(=O)C=C[C@]4(C)[C@@]3(F)[C@@H](O)C[C@@]21C`, the max response was -24.6%. Molecule `O=C(O)CCC(=O)OC[C@@H](NC(=O)C(Cl)Cl)[C@H](O)c1ccc([N+](=O)[O-])cc1` has a max response of 5.1%. With `COC(=O)c1sccc1S(N)(=O)=O` the max response was -18.1%. For `O=C1[C@@H]2[C@H]3CC[C@H](C3)[C@@H]2C(=O)N1CCCCN1CCN(c2ncccn2)CC1`, the max response was -0.051%. `O=C(O)c1cc(Cl)cc(Cl)c1O` showed a max response of -0.228%. With `O=C(/C=C/c1ccc([N+](=O)[O-])cc1)c1ccccc1` the Potency was 24.6 µM (active). `Oc1cccc2[nH]ccc12` showed a max response of 12.2%. For `CC(C)Cc1ccc(CC(=O)O)cc1`, the max response was 4.43%. `CCN(CC)CCOC(=O)C(c1ccccc1)c1ccccc1` showed a max response of 0.0208%. For `CC(CCc1ccc(O)cc1)NCCc1ccc(O)c(O)c1` (stereo not given), the max response was -18.1%. Work on `Cc1oc(=O)oc1COC(=O)[C@@H]1N2C(=O)[C@@H](NC(=O)[C@H](N)c3ccccc3)[C@H]2SC1(C)C` yielded a max response of 6.21%. With `Cc1ccccc1S(N)(=O)=O` the max response was 8.27%. Molecule `CC1CCCO1` (stereo not given) has a max response of 5.81%. `C[C@@H]1[C@H](O)[C@@H](C)/C=C/C=C\C=C\C=C\C=C\C=C\C=C\[C@H](O[C@@H]2O[C@H](C)[C@@H](O)[C@H](N)[C@@H]2O)C[C@@H]2O[C@](O)(C[C@@H](O)C[C@@H](O)[C@H](O)CC[C@@H](O)C[C@@H](O)CC(=O)O[C@H]1C)C[C@H](O)[C@H]2C(=O)O` (stereo in doubt) showed a max response of -0.557%. `O=C1CC[C@@H](C(=O)O)N1` gave a max response of 0.932%. In the case of `CSCC[C@H](NC(=O)[C@H](Cc1c[nH]c2ccccc12)NC(=O)CCNC(=O)OC(C)(C)C)C(=O)N[C@@H](CC(=O)O)C(=O)N[C@@H](Cc1ccccc1)C(N)=O`, the max response is reported as 3.31%. With `Cc1ccc(Nc2c(F)cccc2Cl)c(CC(=O)O)c1` the max response was 5.05%. With `Nc1ccc(F)cc1` the max response was 14.2%. In the case of `COc1ccc2nc(S(=O)Cc3ncc(C)c(OC)c3C)[nH]c2c1` (stereo not given), the Potency is reported as 19.3 µM (active) and the max response is reported as -10.3%. In the case of `O=[N+]([O-])c1ccc2ncccc2c1`, the max response is reported as 2.13%. In the case of `CC(CN(CCN(CC(C)OCCO)CC(C)OCCO)CC(C)OCCO)OCCO` (stereo not given), the Potency is reported as 23.7 µM (active). `Nc1ccc(N=Nc2ccc(N)cc2)cc1` gave a max response of -7.32%. For `CC[C@@H](CO)NCCN[C@@H](CC)CO`, the max response was 5.04%. In the case of `C1=CCC2CC=CC2C1` (stereo not given), the max response is reported as 16.8%. Molecule `CCC(CO)(CO)CO` has a max response of 5.95%. `O=C1OC(=O)c2c(Br)c(Br)c(Br)c(Br)c21` gave a max response of -18%. For `COC(=O)CC(C(C)=O)C(=O)OC` (stereo not given), the max response was 9.23%. Molecule `CCCCCCOC(=O)CCCCC` has a max response of 0.369%. In the case of `COC1CCC=CO1` (stereo not given), the max response is reported as 9.69%. In the case of `CSSc1ccoc1C`, the max response is reported as 0.757%. Molecule `CCN(CC)c1cccc(O)c1` has a max response of 7.38%. `COC(CC(C)CCCC(C)(C)O)OC` (stereo not given) gave a max response of 1.35%. With `CCCCCCCC(=O)Oc1c(Br)cc(C#N)cc1Br` the Potency was 38.8 µM (active). For `CCOC(=O)c1c(N)sc2c1CCN(Cc1ccccc1)C2`, the Potency was 19 µM (active). `CCO[Si](C)(CCCOCC1CO1)OCC` (stereo not given) gave a max response of 13.3%. In the case of `CC(C)C(O)C(C)(C)CO` (stereo not given), the Potency is reported as 0.899 µM (active).
